For assay [1], the target named is Small conductance calcium-activated potassium channel protein 1 (Rattus norvegicus) (UniProt P70606). The experiment in a line: NVS_IC_rKCaCh: NovaScreen (NVS) Ion Channel Assay for rat Potassium Channel, Ca2+ Act., VI (KCaCh) (AID 2283336). The procedure, abridged:
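Filter-based scintillation counting of radioligand bound to rat forebrain membrane preparations, measured 1 h after compound addition. Primary screen used 25 uM in duplicate, with concentration-response follow-up; signal decrease relative to DMSO marks activity.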

Assay [2] in a line: NVS_IC_rCaBTZCHL: NovaScreen (NVS) Ion Channel Assay for Calcium Channel, Type L, Benzothiazepine Site (CaBTZCHL) (AID 2283337). The method in brief: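 Benzothiazepine-site binding was assessed in a tissue-derived, cell-free rat cortical membrane system. After 1.5 h exposure, radioactivity retained on filters was quantified by scintillation; positive and negative controls accompanied every plate.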

Assay [3] concerns the target bovine Gamma-Aminobutyric Acid Type A Receptor Agonist (GABAR Agonist), GABRA1 (gene 780973) (UniProt P08219). In words: NVS_LGIC_bGABAR_Agonist: NovaScreen (NVS) Ligand-Gated Ion Channel Assay for bovine Gamma-Aminobutyric Acid Type A Receptor Agonist (GABAR Agonist) (AID 2283338). The method in brief: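 Radioligand binding to bovine cerebellar membranes in agonist format, read by filter-based scintillation counting after 1 h. Primary screen in duplicate at 25 uM, with actives followed in concentration series. Gain of signal versus DMSO.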

In assay [4] the target is Bile acid receptor (Homo sapiens) (UniProt Q96RI1). In words: NVS_NR_hFXR_Antagonist: NovaScreen (NVS) Nuclear Receptor Binding Assay for human Farnesoid X Receptor Antagonism (FXR) (AID 2283350). The procedure, abridged:
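Antagonist-format time-resolved FRET binding assay with extracted human receptor protein, read 1 hour after compound addition. Compounds first screened at 25 uM in duplicate, then actives tested in concentration series, with loss of signal relative to DMSO.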

Assay [5] addresses Retinoic acid receptor alpha (Homo sapiens) (UniProt P10276). The experiment in a line: NVS_NR_hRAR_Antagonist: NovaScreen (NVS) Nuclear Receptor Binding Assay for human Retinoic Acid Alpha Receptor Antagonism (RAR) (AID 2283358). The procedure, abridged:
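RARalpha antagonism was read by TR-FRET as loss of binding signal versus DMSO, 2 h after chemical addition, in a biochemical format. Single-concentration duplicates (25 uM) were run first, and actives were retested in concentration series.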

The target of assay [6] is chimpanzee Androgen Receptor (AR), AR (gene 747460) (UniProt O97775). In words: NVS_NR_cAR: NovaScreen (NVS) Nuclear Receptor Binding Assay for chimpanzee Androgen Receptor (AR) (AID 2283346).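 Also: radioligand displacement from AR measured by scintillation counting in a cell-free assay; a loss of bound radioligand signal versus DMSO counts as binding.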 The procedure, abridged: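 Cell-free competition binding with insect-cell (Sf9/Sf21) extracted chimpanzee AR; scintillation signal from lysate at 72 h. Screened in duplicate at 25 uM, then concentration-response for actives; fitting relative to DMSO.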

The target in assay [7] is Estrogen receptor (Homo sapiens) (UniProt P03372). The experiment in a line: OT_ER_ERaERa_1440: Odyssey Thera (OT) 24-hour HEK293T Protein-Complementation Assay for Estrogen Receptor-alpha/-alpha Homodimer (AID 2283349).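 Also: hits raise fluorescence above DMSO for agonists and antagonists alike.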 The procedure, abridged: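 HEK293T, stable ERα LBD (aa 310-547) homodimer PCA; 24 h compound exposure; mean fluorescence intensity (nuclear for agonists, nuclear plus cytoplasmic for antagonists) vs vehicle; positive fitting direction, DMSO baseline.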

Assay [8] shares this target. In words: OT_ER_ERaERa_0480: Odyssey Thera (OT) 8-hour HEK293T Protein-Complementation Assay for Estrogen Receptor-alpha/-alpha Homodimer (AID 2283351).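 Also: rise in fluorescence from reassembled reporter fragments on ERα LBD homodimer in nucleus or whole cell.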 The procedure, abridged: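 Measures ERα LBD (aa 310-547) homodimer complementation in stably transfected HEK293T at 8 h post-dose, with fluorescence intensity quantified on a laser scanning cytometer relative to DMSO controls.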

In assay [9] the target is Androgen Receptor/SRC-1 Co-activator, AR (gene 367) (UniProt P10275). In words: OT_AR_ARSRC1_0480: Odyssey Thera (OT) 8-hour HEK293T Protein-Complementation Assay for Androgen Receptor/SRC-1 Co-activator (AID 2283354).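 Also: hits raise the complementation signal above DMSO so AC50 marks enhancers.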 The method in brief:
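Reconstituted split-Venus YFP signal from AR–SRC-1 interaction, read by imaging 8 h post-dose in stable HEK293T lines. The 488 nm nucleus-to-cytoplasm ratio (≥400 cells/image) was fitted upward against DMSO.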

In assay [10] the target is human Peroxisome Proliferator-activated Receptor alpha (PPARa), PPARA (gene 5465) (UniProt Q07869). In words: NVS_NR_hPPARa: NovaScreen (NVS) Nuclear Receptor Binding Assay for human Peroxisome Proliferator-activated Receptor alpha (PPARa) (AID 2283359).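 Also: activity means loss of TR-FRET signal versus DMSO baseline.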 The procedure, abridged: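 Loss of TR-FRET binding signal relative to DMSO was measured 1 h after chemical addition to extracted receptor protein. Chemicals were first tested in duplicate at 25 uM, and actives were followed up in concentration series.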

Assay [11] has as its target T1, Estrogen receptor (Homo sapiens) + Estrogen receptor beta (Homo sapiens) (UniProt P03372+Q92731). In words: OT_ER_ERaERb_0480: Odyssey Thera (OT) 8-hour HEK293T Protein-Complementation Assay for Estrogen Receptor-alpha/-beta Heterodimer (AID 2283352). The method in brief: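 Human HEK293T cells were treated for 8 hours and receptor heterodimerisation was detected through reconstitution of a fluorescent reporter split between ER-alpha and ER-beta ligand-binding domains. Activity was analysed as gain of signal against DMSO.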

Assay [12] deals with rat Mineralocorticoid Receptor (MR), Nr3c2 (gene 25672) (UniProt P22199). In words: NVS_NR_rMR: NovaScreen (NVS) Nuclear Receptor Binding Assay for rat Mineralocorticoid Receptor (MR) (AID 2283355). The method in brief:
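Primary HTS ran in duplicate at a single 25 uM concentration, with concentration-series follow-up for actives. Receptor source: adrenalectomized rat brain supernatant, cell-free. Radioligand displacement read by scintillation at 24 h, relative to DMSO baseline.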

Assay [13] addresses T1, Estrogen receptor (Homo sapiens) + Estrogen receptor beta (Homo sapiens). In words: OT_ER_ERaERb_1440: Odyssey Thera (OT) 24-hour HEK293T Protein-Complementation Assay for Estrogen Receptor-alpha/-beta Homodimer (AID 2283356).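 Also: heteromer of ER alpha and ER beta binding domains; hits raise reporter fluorescence and both agonists and antagonists give an increase.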 The method in brief:
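24 h exposure; HEK293T PCA cells with ERα/ERβ LBD fragments; signal rise in nuclear or whole-cell fluorescence over vehicle.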

The target in assay [14] is Estrogen receptor beta (Homo sapiens) (UniProt Q92731). The experiment in a line: OT_ER_ERbERb_0480: Odyssey Thera (OT) 8-hour HEK293T Protein-Complementation Assay for Estrogen Receptor-beta/-beta Homodimer (AID 2283357).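 Also: active means signal gain over DMSO baseline.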 The procedure, abridged:
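ER-beta LBD homodimer PCA stably expressed in HEK293T; 8 h compound exposure, then formaldehyde fixation and Draq5 staining. Gain in nuclear/cytoplasmic fluorescence intensity versus DMSO vehicle, read on laser scanning cytometer.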

The target of a further assay is PGR (gene 5241) (UniProt P06401). In words: NVS_NR_hPR: NovaScreen (NVS) Nuclear Receptor Binding Assay for human Progestron Receptor (PR) (AID 2283360).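 Also: active means loss of bound radioligand signal versus DMSO baseline.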 The procedure, abridged: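 Radioligand competition binding on receptor extracted from T47D cells, read by scintillation counting 18 h after dosing. Loss of signal versus DMSO; primary screen in duplicate at 25 uM, actives followed in concentration series.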

Assay [15] has as its target bovine Estrogen Receptor (ER), ESR1 (gene 407238) (UniProt P49884). In words: NVS_NR_bER: NovaScreen (NVS) Nuclear Receptor Binding Assay for bovine Estrogen Receptor (ER) (AID 2283345).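 Also: actives lower the bound radioligand count which means they displace the ER ligand.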 The method in brief:
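Cell-free radioligand binding with bovine uterine membrane extracts, read 18 hours after dosing by scintillation counting. Loss of signal versus DMSO baseline indicates displacement. Primary screen run in duplicate at 25 uM, actives followed in concentration series.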

Assay [16] addresses Estrogen receptor (Homo sapiens) (UniProt P03372). In words: NVS_NR_hER: NovaScreen (NVS) Nuclear Receptor Binding Assay for human Estrogen Receptor (ER) (AID 2283348). The method in brief:
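Cell-free MCF7-derived ER preparation, specific radioligand displaced by test compound, read by scintillation counting 18 h post-dosing. Duplicate single-point 25 uM screen, then concentration-response confirmation; DMSO baseline.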

Drawing on PubChem BioAssay (EPA / NIEHS), this text covers outcome and AC50 for 19 compounds.

Inconclusive results are not listed. Activity calls are given as the source filed them. The calls were made as follows: active = hit-call score of the fitted dose curve at least 0.9, where 1 is the maximum; inconclusive = response in the unintended direction; inactive = score below 0.9.

For orientation: AC50 means the concentration at which the activity in the assay is half-maximal.

Chain of Bile acid receptor (Homo sapiens) (Q96RI1 whole entry, looked up): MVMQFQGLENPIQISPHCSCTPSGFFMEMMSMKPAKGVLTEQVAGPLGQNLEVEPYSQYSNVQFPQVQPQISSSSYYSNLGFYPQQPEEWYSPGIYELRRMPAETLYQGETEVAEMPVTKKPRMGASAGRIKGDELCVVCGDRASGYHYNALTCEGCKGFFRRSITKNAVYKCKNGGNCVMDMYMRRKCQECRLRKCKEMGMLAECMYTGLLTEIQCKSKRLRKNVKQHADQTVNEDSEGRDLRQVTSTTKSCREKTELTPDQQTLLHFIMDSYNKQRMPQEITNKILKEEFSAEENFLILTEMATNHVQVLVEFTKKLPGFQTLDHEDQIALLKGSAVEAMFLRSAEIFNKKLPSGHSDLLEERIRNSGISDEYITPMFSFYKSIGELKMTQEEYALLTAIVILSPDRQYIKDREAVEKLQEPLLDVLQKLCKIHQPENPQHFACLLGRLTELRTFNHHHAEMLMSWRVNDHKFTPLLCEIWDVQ
T1 sequence (P03372 whole entry, looked up, the tested form may be a part): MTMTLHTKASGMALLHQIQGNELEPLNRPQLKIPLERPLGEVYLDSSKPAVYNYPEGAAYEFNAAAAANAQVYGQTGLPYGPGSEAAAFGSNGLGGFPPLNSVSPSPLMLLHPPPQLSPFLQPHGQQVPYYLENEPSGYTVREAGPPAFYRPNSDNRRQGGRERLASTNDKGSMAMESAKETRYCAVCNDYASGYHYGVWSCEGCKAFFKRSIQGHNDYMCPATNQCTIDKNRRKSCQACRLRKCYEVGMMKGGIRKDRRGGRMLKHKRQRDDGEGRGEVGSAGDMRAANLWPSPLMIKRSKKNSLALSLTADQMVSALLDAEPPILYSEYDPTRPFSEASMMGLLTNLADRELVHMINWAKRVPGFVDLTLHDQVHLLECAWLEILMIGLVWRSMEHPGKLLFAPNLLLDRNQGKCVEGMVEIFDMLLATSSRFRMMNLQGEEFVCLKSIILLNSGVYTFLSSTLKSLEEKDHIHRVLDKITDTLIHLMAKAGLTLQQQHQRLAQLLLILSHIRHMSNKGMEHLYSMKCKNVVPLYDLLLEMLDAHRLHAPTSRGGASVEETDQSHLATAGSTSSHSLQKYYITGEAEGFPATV
T1 sequence (Q92731 whole entry, looked up, the tested form may be a part): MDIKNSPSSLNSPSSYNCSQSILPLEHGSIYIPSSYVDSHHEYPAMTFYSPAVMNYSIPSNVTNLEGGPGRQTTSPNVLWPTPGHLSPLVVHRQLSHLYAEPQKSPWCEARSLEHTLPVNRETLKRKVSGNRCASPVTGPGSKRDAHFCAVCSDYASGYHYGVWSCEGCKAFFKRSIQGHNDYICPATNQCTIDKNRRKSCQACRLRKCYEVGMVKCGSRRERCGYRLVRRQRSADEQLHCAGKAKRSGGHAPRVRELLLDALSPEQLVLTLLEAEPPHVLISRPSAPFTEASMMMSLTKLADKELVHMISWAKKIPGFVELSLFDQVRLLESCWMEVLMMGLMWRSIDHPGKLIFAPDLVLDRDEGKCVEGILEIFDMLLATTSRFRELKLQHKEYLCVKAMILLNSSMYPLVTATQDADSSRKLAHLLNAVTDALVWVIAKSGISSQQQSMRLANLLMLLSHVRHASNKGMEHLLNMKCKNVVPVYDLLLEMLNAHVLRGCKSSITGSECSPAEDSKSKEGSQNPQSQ
Chain of Estrogen receptor (Homo sapiens) (P03372 whole entry, looked up, the tested form may be a part): as the sequence (P03372 whole entry, looked up, the tested form may be a part) above
Chain of Estrogen receptor beta (Homo sapiens) (Q92731 whole entry, looked up, the tested form may be a part): as the sequence (Q92731 whole entry, looked up, the tested form may be a part) above
Chain of bovine Estrogen Receptor (ER), ESR1 (gene 407238) (P49884 whole entry, looked up): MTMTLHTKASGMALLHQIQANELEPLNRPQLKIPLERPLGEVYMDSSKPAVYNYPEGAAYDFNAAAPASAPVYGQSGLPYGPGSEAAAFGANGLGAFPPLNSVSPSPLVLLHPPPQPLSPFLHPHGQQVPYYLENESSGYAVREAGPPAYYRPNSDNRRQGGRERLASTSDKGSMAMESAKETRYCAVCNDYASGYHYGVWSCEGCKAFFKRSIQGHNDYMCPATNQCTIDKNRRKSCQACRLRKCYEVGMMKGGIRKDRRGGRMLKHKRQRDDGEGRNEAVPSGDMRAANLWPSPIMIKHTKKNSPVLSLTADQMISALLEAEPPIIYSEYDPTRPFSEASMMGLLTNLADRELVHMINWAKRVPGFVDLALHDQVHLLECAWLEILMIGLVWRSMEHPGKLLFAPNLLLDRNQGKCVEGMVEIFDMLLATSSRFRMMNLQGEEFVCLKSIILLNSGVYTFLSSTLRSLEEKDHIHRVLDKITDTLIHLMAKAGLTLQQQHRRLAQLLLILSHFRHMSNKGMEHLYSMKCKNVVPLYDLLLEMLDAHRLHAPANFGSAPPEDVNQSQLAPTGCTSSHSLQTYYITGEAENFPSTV
Chain of rat Mineralocorticoid Receptor (MR), Nr3c2 (gene 25672) (P22199 whole entry, looked up): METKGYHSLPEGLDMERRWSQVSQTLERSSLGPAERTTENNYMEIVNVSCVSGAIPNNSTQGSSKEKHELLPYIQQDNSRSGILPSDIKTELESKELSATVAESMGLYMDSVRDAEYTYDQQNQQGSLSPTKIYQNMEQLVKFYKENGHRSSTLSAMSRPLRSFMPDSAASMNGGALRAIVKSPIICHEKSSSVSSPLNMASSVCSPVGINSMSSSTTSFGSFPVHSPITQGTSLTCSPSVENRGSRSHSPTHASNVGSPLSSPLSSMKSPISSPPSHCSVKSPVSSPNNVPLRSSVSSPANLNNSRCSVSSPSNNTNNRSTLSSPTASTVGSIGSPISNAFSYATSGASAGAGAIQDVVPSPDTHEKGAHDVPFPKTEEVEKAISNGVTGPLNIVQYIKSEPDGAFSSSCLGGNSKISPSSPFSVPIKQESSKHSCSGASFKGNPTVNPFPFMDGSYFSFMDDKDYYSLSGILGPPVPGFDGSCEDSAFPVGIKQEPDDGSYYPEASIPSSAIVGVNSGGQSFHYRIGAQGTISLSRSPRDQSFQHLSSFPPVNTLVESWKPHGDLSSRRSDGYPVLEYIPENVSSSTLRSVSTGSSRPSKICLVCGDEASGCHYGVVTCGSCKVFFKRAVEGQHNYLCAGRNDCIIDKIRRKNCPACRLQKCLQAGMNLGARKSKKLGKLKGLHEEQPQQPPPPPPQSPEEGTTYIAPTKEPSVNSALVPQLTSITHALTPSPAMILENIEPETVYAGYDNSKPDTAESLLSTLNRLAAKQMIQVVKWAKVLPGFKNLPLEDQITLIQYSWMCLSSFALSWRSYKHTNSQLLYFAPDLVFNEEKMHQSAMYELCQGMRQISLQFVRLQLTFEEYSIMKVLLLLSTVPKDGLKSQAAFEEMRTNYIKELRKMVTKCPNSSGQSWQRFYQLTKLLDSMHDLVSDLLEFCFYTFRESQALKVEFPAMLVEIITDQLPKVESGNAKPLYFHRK
Chain of Retinoic acid receptor alpha (Homo sapiens) (P10276 whole entry, looked up): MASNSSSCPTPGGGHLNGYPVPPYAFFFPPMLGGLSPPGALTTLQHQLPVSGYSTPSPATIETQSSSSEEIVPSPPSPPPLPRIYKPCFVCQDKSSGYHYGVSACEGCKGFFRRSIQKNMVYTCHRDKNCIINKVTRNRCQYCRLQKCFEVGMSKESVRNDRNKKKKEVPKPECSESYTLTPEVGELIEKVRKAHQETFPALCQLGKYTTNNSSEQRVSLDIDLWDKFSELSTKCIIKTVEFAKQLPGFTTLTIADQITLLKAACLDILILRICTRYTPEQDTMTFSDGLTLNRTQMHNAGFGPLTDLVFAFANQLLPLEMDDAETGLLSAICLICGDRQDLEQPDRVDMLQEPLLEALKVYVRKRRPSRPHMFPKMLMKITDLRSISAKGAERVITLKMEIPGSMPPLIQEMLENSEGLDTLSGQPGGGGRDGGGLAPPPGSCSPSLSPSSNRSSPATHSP
Chain of Small conductance calcium-activated potassium channel protein 1 (Rattus norvegicus) (P70606 whole entry, looked up): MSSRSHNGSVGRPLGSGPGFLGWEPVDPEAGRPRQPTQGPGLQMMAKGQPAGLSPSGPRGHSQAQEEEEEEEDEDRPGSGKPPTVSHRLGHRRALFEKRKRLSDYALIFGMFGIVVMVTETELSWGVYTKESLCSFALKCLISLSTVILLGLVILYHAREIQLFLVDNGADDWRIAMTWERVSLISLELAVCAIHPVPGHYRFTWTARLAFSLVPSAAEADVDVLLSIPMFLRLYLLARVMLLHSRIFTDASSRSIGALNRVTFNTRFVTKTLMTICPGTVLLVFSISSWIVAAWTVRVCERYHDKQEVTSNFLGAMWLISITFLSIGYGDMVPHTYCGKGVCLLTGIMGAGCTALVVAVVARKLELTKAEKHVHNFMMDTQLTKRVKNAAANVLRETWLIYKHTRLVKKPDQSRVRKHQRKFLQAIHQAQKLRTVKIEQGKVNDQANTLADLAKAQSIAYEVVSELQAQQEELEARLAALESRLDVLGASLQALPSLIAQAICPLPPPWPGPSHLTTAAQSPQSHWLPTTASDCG
Chain of human Peroxisome Proliferator-activated Receptor alpha (PPARa), PPARA (gene 5465) (Q07869 whole entry, looked up): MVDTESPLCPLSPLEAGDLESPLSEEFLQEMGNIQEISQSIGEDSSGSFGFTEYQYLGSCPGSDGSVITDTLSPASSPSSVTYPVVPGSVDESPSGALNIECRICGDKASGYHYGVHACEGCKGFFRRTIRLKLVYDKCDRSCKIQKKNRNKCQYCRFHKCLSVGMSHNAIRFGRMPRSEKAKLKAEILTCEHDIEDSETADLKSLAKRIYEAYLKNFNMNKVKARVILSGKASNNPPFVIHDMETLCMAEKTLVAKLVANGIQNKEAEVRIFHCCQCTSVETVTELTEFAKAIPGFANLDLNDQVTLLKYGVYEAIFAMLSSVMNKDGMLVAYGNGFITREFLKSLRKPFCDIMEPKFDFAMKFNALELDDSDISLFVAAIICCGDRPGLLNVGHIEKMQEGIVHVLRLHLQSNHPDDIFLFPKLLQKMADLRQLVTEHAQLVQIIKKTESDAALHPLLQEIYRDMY

As to `CC(=O)[C@H]1CC[C@H]2[C@@H]3CCC4=CC(=O)CC[C@]4(C)[C@H]3CC[C@]12C`, the outcome in assay [1] was inactive.

Consider `C[C@]12CC[C@@H]3c4ccc(O)cc4C[C@@H](CCCCCCCCCS(=O)CCCC(F)(F)C(F)(F)F)[C@H]3[C@@H]1CC[C@@H]2O` (stereo not given in full), for which the result in [1] was inactive. In addition, in [2], the AC50 is 1.45 µM (active).

Take `CC(C)(c1ccc(O)cc1)c1ccc(O)cc1`: the result in assay [2] was inactive.

Regarding `COc1nc(C)nc(NC(=O)NS(=O)(=O)c2ccccc2OCCCl)n1`, the compound was classed as inactive in assay [3].

In the case of `N#CSCSc1nc2ccccc2s1`, in assay [4], the AC50 is 4.96 µM (active).

`Oc1ccc(C(c2ccc(O)cc2)C(Cl)(Cl)Cl)cc1`: the outcome in assay [4] was inactive.

With `COC(=O)c1ccccc1C(=O)O`, the compound was classed as inactive in [5].

Turning to `CN(C)C(=O)Nc1ccc(Cl)c(Cl)c1`, the AC50 in assay [6] was 25 µM (active). In addition, the outcome in [7], in [8], in assay [9] and in [10] was inactive.

`CCSC(=O)N(CC(C)C)CC(C)C`: the result in assay [7], in assay [8], in assay [11], in assay [9], in assay [12] and in [13] was inactive. Also, in assay [14], the result was inactive.

In the case of `O=C(Nc1ccc([N+](=O)[O-])cc1Cl)c1cc(Cl)ccc1O`, the result in [7], in [8], in [11], in assay [13] and in assay [14] was inactive.

On to `CCN(Cc1c(F)cccc1Cl)c1c([N+](=O)[O-])cc(C(F)(F)F)cc1[N+](=O)[O-]`, for which the AC50 in assay [7] was 15.2 µM (active); in assay [8] it was 9.68 µM (active); in [11] it was 7.66 µM (active); in [13], 10.3 µM (active). Further, the call in assay [12] and in assay [14] was inactive.

Regarding `O=C(O)C1(C(=O)Nc2ccc(Cl)cc2Cl)CC1`, the result (in assay [7]; in assay [11]; in [13]; in [14]; in assay [5]; in the assay with PGR (gene 5241)) was inactive.

In the case of `CCCCOC(=O)C(C)Oc1ccc(Oc2ccc(C(F)(F)F)cn2)cc1` (stereo not given), the result in assay [15], in assay [7], in assay [8], in assay [11], in [13] and in assay [14] was inactive.

Consider `COCCO`, for which the result in [15], in assay [7] and in assay [8] was inactive.

Regarding `OB(O)O`, the compound was classed as inactive in assay [7].

`CCC(C)OC(=O)N1CCCCC1CCO` (stereo not given): the compound was classed as inactive in assay [14].

As for `COC(=O)c1cccc(C)c1S(=O)(=O)NC(=O)Nc1nc(OCC(F)(F)F)nc(N(C)C)n1`, the compound was called inactive in assay [4].

As to `CCCCC(CC)COC(=O)c1ccccc1C(=O)O` (stereo not given), the outcome in assay [14] was inactive.

Take `C#CCOC(=O)[C@@H](C)Oc1ccc(Oc2ncc(Cl)cc2F)cc1`: the call in assay [16], in [7], in assay [11], in [13] and in assay [14] was inactive.
